From PubChem BioAssay (Tox21)
Records with an inconclusive call do not appear. Active and inactive are the calls of the source. Unless noted, calls come from the whole dose curve; as a rule, active = well fitted curve in the direction sought with a large enough effect in the repeat runs; inconclusive = weak or mixed curves; inactive = no such curve, though single readings can be large; an effect the other way counts as inactive or inconclusive.

Columns and labels:
[1] = qHTS assay to identify small molecule agonists of the vitamin D receptor (VDR) signaling pathway - cell viability counter screen (AID 743224); note: nearly all actives have a fitted effect of over 50% in size; note: potency is the fitted concentration of half-maximal effect
Method in brief: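 Compounds were pin-transferred onto VDR-bla cells plated 4 h earlier; following 16 h incubation at 37C, cell viability was quantified by CellTiter-Glo luminescence after 30 min at room temperature.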

[2] = qHTS assay to identify small molecule antagonists of the vitamin D receptor (VDR) signaling pathway - cell viability counter screen (AID 743225); note: nearly all actives have a fitted effect of over 50% in size; note: potency is the fitted concentration of half-maximal effect
Method in brief: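 Luminescent cell viability (CellTiter-Glo) in VDR-bla HEK 293T cells after 16 h compound exposure at 37C in the presence of 3 nM final 1-alpha,25-dihydroxy vitamin D3.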

[3] = qHTS assay to identify small molecule agonists of the NFkB signaling pathway - cell viability counter screen (AID 1159515; calls by dose curve; note: series mostly up to about 61 µM; nearly all actives have a fitted effect of over 55% in size)
Method in brief: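 Parallel cytotoxicity counter screen in ME-180 cells carrying an NFkB-response-element beta-lactamase reporter, 2,000 cells/well. Compound exposure lasted 5 hr at 37 C, 5% CO2. Cell viability was quantified by CellTiter-Glo luminescence.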

[4] = qHTS assay to identify small molecule agonists of the endoplasmic reticulum stress response signaling pathway (AID 1159516; active = well fitted activation curve with a large enough effect in the signal ratio in the repeat runs, not every such curve was filed as active; the % refers to the signal ratio)
Method in brief: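 Using a HeLa line with an ESRE-driven beta-lactamase gene, agonist activity was measured by FRET substrate fluorescence (460 and 530 nm emission) after cells were treated with compounds for 5 hr at 37 C and 5% CO2.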

[5] = qHTS assay to identify small molecule agonists of the endoplasmic reticulum stress response signaling pathway - cell viability counter screen (AID 1159517; calls by dose curve;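 note: HeLa cells carrying an ER stress response element beta-lactamase reporter; series mostly up to about 61 µM; nearly all actives have a fitted effect of over 50% in size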)
Method in brief: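 After overnight attachment, ESRE-bla HeLa cells were treated with Tox21 library compounds for 5 hr. CellTiter-Glo luminescence, read 30 min post-addition at room temperature, reported viability.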

[6] = qHTS assay to identify small molecule antagonists of the retinoid-related orphan receptor gamma (ROR-gamma) signaling pathway - cell viability counter screen (AID 1159520); note: nearly all actives have a fitted effect of over 50% in size; note: potency is the fitted concentration of half-maximal effect
Method in brief: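 Cytotoxicity was read from cellular ATP (CellTiter-Glo luminescence) after 16 hr at 37 C with 1 uM doxycycline induction. The inducer was added 2 hr after compound transfer to Tet-on ROR gamma CHO cells.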

[7] = qHTS assay to identify small molecule agonists of the AP-1 signaling pathway - cell viability counter screen (AID 1159525; calls by dose curve; note: nearly all actives have a fitted effect of over 55% in size)
Method in brief: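 Intracellular ATP by Cell Titer Glo luminescence (30 min, RT) in the same ME-180 AP-1-bla wells after the 5 h compound exposure at 37 °C. Normalised to tetra n-octyl ammonium bromide and DMSO controls.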

[8] = qHTS assay to identify small molecule agonists of the AP-1 signaling pathway (AID 1159526; calls by dose curve; note: potency is the fitted concentration of half-maximal effect)
[9] = target: Retinoic acid receptor RXR-alpha (Homo sapiens) (UniProt P19793); assay: qHTS assay to identify small molecule agonists of the RXR signaling pathway (AID 1159527; calls by dose curve; note: nearly all actives have a fitted effect of over 35% in size; note: potency is the fitted concentration of half-maximal effect)
Retinoic acid receptor RXR-alpha (Homo sapiens), sequence (P19793 whole entry, looked up): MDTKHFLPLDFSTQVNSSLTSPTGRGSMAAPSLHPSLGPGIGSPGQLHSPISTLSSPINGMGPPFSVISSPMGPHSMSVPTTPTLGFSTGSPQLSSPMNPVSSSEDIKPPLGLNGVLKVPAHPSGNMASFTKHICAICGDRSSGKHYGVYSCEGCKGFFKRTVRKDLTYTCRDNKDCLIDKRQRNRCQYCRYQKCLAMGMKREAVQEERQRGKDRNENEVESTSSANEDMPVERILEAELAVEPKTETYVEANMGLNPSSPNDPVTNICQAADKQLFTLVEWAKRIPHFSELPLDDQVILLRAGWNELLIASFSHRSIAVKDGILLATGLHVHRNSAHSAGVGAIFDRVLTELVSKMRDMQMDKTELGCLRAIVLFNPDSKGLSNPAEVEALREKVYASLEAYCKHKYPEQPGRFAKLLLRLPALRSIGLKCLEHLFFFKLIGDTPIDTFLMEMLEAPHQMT
Method in brief: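 Beta-lactamase reporter assay, agonist format. Engineered HEK 293T line, charcoal-stripped FBS at 2%, overnight (16 hr) exposure, fluorescence at 460 and 530 nm after 405 nm excitation.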

[10] = qHTS assay to identify small molecule antagonists of the retinoid acid receptor (RAR) signaling pathway - cell viability counter screen (AID 1159551); note: nearly all actives have a fitted effect of over 35% in size
Method in brief: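 ATP-based viability, C3RL4 cells, 6 h at 37 C with 1 uM final retinol co-added after compound; luminescence read 30 min post CellTiter-Glo, RT.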

[11] = qHTS assay to identify small molecule antagonists of the retinoic acid receptor (RAR) signaling pathway (AID 1159552; note: nearly all actives have a fitted effect of over 50% in size)
Method in brief: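 Readout: luciferase luminescence, 30 min post-reagent at RT. Setup: C3RL4 RARE reporter cells, compounds plus retinol 1 uM final, 6 hr incubation at 37 C and 5% CO2.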

[12] = qHTS assay to identify small molecule agonists of the retinoic acid receptor (RAR) signaling pathway (AID 1159553)
Method in brief: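 Quantitative high-throughput format: the Tox21 10K library was tested on C3RL4 RARE-luciferase cells for 6 hr at 37 C and 5% CO2, with luminescence measured after a 30 min room-temperature reagent step.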

[13] = qHTS assay to identify small molecule agonists of the RXR signaling pathway - cell viability counter screen (AID 1159529); note: nearly all actives have a fitted effect of over 50% in size; note: potency is the fitted concentration of half-maximal effect
Method in brief: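 Same-well viability check after the LiveBLAzer FRET read: CellTiter-Glo added, luminescence measured after 30 min at room temperature. Reporter HEK 293T cells had been treated with compounds for 16 hr following a 5 hr preincubation.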

[14] = qHTS assay to identify small molecule antagonists of the estrogen related receptor (ERR) signaling pathway - cell viability counter screen (AID 1224818);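 note: series mostly up to about 46 µM; viability measured after 17.5 h of compound exposure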
Method in brief: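 Quantitative high-throughput viability counter screen in ERR cells. Compounds (DMSO) incubated 17.5 h at 37 C; read-out was CellTiter-Fluor fluorescence.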

[15] = qHTS assay to identify small molecule antagonists of the estrogen related receptor signaling pathway with the pleiotropic PPARgamma coactivator (PGC) cell viability counter screen (AID 1224822; note: series mostly up to about 46 µM)
Method in brief: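 Cytotoxicity in the PGC/ERR cell line is assessed with CellTiter-Fluor, read as fluorescence intensity 30 min after reagent addition, following 17.5 h compound treatment at 37 C.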

Measured: Potency

CCCCNc1ccc(C(=O)OCCOCCOCCOCCOCCOCCOCCOCCOCCOC)cc1
inactive: [1] | [2] | [3] | [4] | [5] | [6] | [7] | [8] | [9] | [10]

CCN(CC)CCOC(=O)C(Cc1cccc2ccccc12)CC1CCCO1 (stereo not given)
inactive: [1] | [2] | [3] | [4] | [5] | [6] | [7] | [10] | [11] | [12]
active: [8] 21.3 µM

COC(=O)c1ccc(I)cc1S(=O)(=O)NC(=O)Nc1nc(C)nc(OC)n1
inactive: [1] | [2] | [3] | [4] | [5] | [6] | [7] | [8] | [13] | [10]

CCCCc1nc2cccnc2n1Cc1ccc(-c2ccccc2-c2nnn[nH]2)cc1
inactive: [1] | [2] | [3] | [4] | [5] | [6] | [7] | [8] | [13] | [10]

CC(C)(COC(=O)c1ccccc1)COC(=O)c1ccccc1
inactive: [1] | [2] | [3] | [4] | [5] | [6] | [7] | [8] | [13] | [10]

C[C@H]1C[C@H]2[C@@H]3CCC4=CC(=O)C=C[C@]4(C)[C@@]3(Cl)[C@@H](O)C[C@]2(C)[C@@]1(O)C(=O)CO
inactive: [1] | [2] | [3] | [4] | [5] | [6] | [7] | [8] | [10]

CC(C)(O)c1ccc(CNC(=O)c2cccnc2Oc2ccc(F)cc2)cc1
inactive: [1] | [2] | [3] | [4] | [5] | [6] | [7] | [8] | [10] | [11] | [12]

CCOC(=O)C1=C[C@]2(CC)CCCN3CCc4c(n1c1ccccc41)[C@@H]32
inactive: [1] | [2] | [3] | [4] | [5] | [6] | [7] | [9] | [13] | [10] | [11] | [12] | [14] | [15]

NCCCN1CCOCC1
inactive: [1] | [2] | [3] | [4] | [5] | [6] | [7] | [8] | [13] | [10]

CCN(CC)CCNc1ccc(CNC=O)c2sc3ccc(OC)cc3c(=O)c12
active: [1] 54.9 µM | [2] 43.6 µM | [6] 54.5 µM | [13] 3.09 µM
inactive: [3] | [4] | [5] | [7] | [8] | [10]

CCCCCCCCCCO[C@@H]1O[C@H](CO)[C@@H](O)[C@H](O)[C@H]1O
inactive: [3] | [4] | [5] | [6] | [7] | [8] | [10] | [11] | [12]

O=S(c1cc(Cl)cc(Cl)c1O)c1cc(Cl)cc(Cl)c1O
inactive: [2] | [3] | [4] | [5] | [6] | [7] | [13] | [10] | [11] | [12]

CC(=O)c1ccc2c(c1)N(CCCN1CCC(CCO)CC1)c1ccccc1S2
inactive: [3] | [4] | [5] | [6] | [7] | [10]
active: [13] 10.7 µM

CCC(C)c1cc(C(C)(C)C)c(O)c(C(C)(C)C)c1 (stereo not given)
inactive: [1] | [2] | [3] | [4] | [5] | [6] | [7] | [13] | [10] | [12]
active: [9] 958 nM

C=CCOc1ccccc1OCC(O)CNC(C)C (stereo not given)
inactive: [1] | [2] | [3] | [4] | [5] | [6] | [7] | [9] | [13] | [10] | [11] | [12]

CNCCCCOc1ccccc1Cc1ccccc1
inactive: [3] | [4] | [5] | [6] | [7] | [13] | [10]

CC(=O)c1cccc([N+](=O)[O-])c1
inactive: [1] | [2] | [3] | [4] | [5] | [6] | [7] | [8] | [13] | [10]

CCc1cc(C2=C(C(=O)O)N(c3ccccc3C(F)(F)F)S(=O)(=O)c3ccccc32)cc2c1OCO2
inactive: [1] | [2] | [3] | [4] | [5] | [6] | [7] | [8] | [10]

COc1cc(Cl)ccc1Oc1ccc(Cl)cc1Cl
inactive: [2] | [3] | [4] | [5] | [6] | [7] | [9] | [10] | [11]

CN1C[C@H]2c3ccccc3Oc3ccc(Cl)cc3[C@@H]2C1
inactive: [1] | [2] | [3] | [4] | [5] | [6] | [7] | [9] | [13] | [10] | [11] | [12]

S=C([S-])NCCNC(=S)[S-].[Mn+2]
inactive: [1] | [2] | [3] | [4] | [5] | [6] | [7] | [8] | [10]
